Results as given in PMC7862700, “An all-to-all approach to the identification of sequence-specific readers for epigenetic DNA modifications on cytosine”.

Tests used:
Test in all cases: DAPPL (digital affinity profiling via proximity ligation, sequencing); 10 mM Tris-HCl pH 7.5, 50 mM NaCl, 1 mM DTT, 4% glycerol, room temperature, 30 min; GST-TFs on glutathione beads, 16-mer random dsDNA library, 0.1% formaldehyde crosslink after washing; high values mean tight binding
Details in all cases: protein: recombinant; tags: N-terminal GST; dsDNA, one strand shown
FEV = target: T1, FEV (Homo sapiens, UniProt Q99581 1-238)
T1 sequence: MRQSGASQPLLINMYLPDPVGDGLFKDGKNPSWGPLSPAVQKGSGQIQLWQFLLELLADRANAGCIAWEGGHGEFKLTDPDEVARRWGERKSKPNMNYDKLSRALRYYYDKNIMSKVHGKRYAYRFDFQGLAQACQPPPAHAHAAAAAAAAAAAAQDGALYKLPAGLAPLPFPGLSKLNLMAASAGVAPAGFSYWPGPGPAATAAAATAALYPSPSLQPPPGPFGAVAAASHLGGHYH
In short: (§1)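 GST fusions of human transcription factors were expressed in yeast and captured with glutathione beads. Once given DNA barcodes and pooled alongside a tag-only sample, they were incubated for 30 min at room temperature with 200 nmole of a random double-stranded 16-mer DNA library in Tris/NaCl/DTT/glycerol buffer, then washed, crosslinked (0.1% formaldehyde), proximity-ligated, PCR-amplified and sequenced on an Illumina NextSeq500. The binding signal of each hexamer is its read frequency for a factor divided by its frequency for the tag-only sample.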

ETV5 = ETV5 (Homo sapiens, UniProt P41161 1-510)
In short: as §1

SPIC = target: T2, SPIC (Homo sapiens, UniProt Q8N5J4 1-248)
T2 sequence: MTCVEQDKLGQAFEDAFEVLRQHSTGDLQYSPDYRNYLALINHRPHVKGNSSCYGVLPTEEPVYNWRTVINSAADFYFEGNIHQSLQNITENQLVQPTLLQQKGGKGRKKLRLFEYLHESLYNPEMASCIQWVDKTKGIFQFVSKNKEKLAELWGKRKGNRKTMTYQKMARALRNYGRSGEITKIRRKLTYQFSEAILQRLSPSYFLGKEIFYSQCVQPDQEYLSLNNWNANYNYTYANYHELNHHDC
In short: as §1

ELF4 = ELF4 (Homo sapiens, UniProt Q99607 1-663)
In short: as §1

ELK4 = target: T3, ELK4 (Homo sapiens, UniProt P28324-2 1-405)
T3 sequence: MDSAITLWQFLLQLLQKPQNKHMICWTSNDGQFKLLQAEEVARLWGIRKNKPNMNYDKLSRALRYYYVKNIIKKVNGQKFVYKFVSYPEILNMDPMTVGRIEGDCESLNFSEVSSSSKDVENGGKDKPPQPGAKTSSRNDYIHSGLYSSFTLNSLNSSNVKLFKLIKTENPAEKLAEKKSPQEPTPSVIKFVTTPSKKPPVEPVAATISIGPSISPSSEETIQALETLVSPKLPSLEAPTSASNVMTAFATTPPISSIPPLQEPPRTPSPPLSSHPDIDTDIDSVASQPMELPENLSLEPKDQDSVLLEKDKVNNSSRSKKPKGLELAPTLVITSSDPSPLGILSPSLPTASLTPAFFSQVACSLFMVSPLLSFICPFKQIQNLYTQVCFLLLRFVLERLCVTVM
In short: as §1

ETV2 = target: T4, ETV2 (Homo sapiens, UniProt O00321 1-342)
T4 sequence: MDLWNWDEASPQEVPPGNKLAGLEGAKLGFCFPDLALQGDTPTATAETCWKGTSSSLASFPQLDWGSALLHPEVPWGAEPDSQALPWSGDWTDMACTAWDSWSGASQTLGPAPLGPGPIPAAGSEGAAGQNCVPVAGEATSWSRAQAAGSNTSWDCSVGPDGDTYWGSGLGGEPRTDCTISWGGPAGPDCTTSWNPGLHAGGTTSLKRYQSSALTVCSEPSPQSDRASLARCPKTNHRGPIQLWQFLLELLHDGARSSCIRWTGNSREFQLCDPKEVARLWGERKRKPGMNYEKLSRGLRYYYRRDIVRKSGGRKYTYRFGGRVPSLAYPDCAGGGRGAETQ
In short: as §1

ELF3 = target: T5, ELF3 (Homo sapiens, UniProt P78545 1-371)
T5 sequence: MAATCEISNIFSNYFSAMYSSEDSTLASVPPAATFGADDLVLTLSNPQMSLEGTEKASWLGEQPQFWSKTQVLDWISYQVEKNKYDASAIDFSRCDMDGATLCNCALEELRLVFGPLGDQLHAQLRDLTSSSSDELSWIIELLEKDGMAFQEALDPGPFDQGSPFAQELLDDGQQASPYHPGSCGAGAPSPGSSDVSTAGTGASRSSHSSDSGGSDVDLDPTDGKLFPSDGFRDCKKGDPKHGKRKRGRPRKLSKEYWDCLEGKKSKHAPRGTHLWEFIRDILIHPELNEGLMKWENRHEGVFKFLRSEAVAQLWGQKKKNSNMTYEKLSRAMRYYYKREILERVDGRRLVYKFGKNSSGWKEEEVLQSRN
In short: as §1

ETV1 = ETV1 (Homo sapiens, UniProt P50549 1-477)
In short: as §1

ERF = target: T6, ERF (Homo sapiens, UniProt P50548 1-548)
T6 sequence: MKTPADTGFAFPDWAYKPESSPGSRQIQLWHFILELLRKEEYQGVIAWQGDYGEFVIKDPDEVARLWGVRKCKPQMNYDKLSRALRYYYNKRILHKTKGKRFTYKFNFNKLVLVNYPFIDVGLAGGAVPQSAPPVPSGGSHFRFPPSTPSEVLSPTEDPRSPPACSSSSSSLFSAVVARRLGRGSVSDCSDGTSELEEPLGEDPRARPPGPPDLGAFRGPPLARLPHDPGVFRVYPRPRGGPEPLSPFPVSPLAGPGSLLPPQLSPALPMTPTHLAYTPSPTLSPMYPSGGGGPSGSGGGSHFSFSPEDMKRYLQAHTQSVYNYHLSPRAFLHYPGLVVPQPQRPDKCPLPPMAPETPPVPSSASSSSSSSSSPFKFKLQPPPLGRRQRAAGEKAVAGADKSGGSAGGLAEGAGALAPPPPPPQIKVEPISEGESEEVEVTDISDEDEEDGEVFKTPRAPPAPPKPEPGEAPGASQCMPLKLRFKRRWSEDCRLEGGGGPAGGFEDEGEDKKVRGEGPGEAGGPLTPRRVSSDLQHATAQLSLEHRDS
In short: as §1

ETV3L = target: T7, ETV3L (Homo sapiens, UniProt Q6ZN32 1-361)
T7 sequence: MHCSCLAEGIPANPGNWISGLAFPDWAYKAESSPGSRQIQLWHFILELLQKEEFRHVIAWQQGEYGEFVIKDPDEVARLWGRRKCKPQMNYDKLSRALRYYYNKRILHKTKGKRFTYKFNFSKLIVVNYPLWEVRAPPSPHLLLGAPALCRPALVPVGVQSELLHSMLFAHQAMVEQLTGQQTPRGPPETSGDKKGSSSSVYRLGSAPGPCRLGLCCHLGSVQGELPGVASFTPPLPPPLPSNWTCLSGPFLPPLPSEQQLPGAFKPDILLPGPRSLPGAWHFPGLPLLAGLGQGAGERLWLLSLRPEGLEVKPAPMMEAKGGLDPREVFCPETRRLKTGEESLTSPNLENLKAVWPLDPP
In short: as §1

ETS2 = target: T8, ETS2 (Homo sapiens, UniProt P15036 1-469)
T8 sequence: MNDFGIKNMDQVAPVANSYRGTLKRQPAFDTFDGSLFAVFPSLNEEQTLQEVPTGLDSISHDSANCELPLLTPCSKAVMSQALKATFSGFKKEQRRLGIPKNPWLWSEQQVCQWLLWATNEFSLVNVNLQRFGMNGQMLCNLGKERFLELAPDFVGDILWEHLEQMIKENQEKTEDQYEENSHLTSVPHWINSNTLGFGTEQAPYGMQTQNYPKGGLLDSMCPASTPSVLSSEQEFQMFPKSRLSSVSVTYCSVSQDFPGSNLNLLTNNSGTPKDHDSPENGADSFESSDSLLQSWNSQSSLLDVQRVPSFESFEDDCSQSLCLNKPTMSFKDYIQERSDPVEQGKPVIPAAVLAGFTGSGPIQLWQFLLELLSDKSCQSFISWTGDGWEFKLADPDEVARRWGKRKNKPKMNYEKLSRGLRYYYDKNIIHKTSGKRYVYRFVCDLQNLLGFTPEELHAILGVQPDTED
In short: as §1

SPDEF = target: T9, SPDEF (Homo sapiens, UniProt O95238 1-335)
T9 sequence: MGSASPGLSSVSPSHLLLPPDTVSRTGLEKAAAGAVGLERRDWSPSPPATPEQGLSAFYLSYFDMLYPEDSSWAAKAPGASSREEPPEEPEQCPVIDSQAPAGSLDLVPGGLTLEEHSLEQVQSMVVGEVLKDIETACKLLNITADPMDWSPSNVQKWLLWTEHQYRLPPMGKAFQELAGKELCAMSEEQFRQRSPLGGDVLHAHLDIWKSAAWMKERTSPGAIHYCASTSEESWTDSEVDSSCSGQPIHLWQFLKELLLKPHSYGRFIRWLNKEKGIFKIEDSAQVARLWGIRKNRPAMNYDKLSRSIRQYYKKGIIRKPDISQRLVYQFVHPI
In short: as §1

ETV7 = target: T10, ETV7 (Homo sapiens, UniProt Q9Y603 1-341)
T10 sequence: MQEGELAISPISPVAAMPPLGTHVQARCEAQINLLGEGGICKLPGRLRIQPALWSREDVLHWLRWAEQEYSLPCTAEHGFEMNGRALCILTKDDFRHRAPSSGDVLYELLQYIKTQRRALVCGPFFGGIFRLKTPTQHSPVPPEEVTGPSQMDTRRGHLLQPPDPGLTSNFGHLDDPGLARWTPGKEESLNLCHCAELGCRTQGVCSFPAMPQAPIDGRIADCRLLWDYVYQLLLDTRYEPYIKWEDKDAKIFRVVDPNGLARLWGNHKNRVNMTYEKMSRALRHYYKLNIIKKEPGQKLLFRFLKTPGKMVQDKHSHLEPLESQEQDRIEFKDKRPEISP
In short: as §1

ELF5 = target: T11, ELF5 (Homo sapiens, UniProt Q9UKW6-2 1-255)
T11 sequence: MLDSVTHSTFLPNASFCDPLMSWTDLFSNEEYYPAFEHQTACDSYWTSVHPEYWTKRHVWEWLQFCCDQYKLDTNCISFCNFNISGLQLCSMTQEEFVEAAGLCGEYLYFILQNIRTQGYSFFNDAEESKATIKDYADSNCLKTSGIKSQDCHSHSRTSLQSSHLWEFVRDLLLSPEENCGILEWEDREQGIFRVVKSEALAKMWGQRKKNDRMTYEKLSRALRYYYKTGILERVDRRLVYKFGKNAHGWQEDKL
In short: as §1

ETV3 = target: T12, ETV3 (Homo sapiens, UniProt P41162-2 1-143)
T12 sequence: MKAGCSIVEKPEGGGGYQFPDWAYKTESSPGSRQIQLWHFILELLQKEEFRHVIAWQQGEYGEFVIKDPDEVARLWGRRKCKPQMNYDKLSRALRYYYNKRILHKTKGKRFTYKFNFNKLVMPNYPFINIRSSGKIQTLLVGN
In short: as §1

ETV6 = ETV6 (Homo sapiens, UniProt P41212 1-452)
In short: as §1

ETV5, sequence (P41161 whole entry): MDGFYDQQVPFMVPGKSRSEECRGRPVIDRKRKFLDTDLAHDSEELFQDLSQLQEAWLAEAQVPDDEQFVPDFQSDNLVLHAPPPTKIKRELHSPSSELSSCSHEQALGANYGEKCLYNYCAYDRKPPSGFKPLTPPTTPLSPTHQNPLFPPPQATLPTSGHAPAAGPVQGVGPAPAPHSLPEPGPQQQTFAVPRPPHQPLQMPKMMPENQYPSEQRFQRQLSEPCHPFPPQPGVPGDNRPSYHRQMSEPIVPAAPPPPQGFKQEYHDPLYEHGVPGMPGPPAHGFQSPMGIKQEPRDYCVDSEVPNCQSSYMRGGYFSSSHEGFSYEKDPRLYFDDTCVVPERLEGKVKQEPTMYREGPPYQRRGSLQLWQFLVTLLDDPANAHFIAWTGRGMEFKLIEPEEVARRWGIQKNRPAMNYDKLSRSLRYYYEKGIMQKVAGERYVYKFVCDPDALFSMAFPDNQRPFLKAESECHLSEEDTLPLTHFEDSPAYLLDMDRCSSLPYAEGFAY
ETV6, sequence (P41212 whole entry): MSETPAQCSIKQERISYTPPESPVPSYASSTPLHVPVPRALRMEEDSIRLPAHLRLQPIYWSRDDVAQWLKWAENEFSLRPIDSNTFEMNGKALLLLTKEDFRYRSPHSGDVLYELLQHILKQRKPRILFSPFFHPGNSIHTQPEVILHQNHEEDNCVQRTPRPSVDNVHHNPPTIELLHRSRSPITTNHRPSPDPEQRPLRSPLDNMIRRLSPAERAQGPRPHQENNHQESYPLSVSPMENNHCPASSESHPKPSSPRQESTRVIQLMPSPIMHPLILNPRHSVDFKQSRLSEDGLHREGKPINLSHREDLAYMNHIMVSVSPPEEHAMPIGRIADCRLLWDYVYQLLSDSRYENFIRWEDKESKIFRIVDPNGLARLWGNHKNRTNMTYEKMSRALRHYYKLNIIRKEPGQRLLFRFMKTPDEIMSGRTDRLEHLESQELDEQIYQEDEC
ETV1, sequence (P50549 whole entry): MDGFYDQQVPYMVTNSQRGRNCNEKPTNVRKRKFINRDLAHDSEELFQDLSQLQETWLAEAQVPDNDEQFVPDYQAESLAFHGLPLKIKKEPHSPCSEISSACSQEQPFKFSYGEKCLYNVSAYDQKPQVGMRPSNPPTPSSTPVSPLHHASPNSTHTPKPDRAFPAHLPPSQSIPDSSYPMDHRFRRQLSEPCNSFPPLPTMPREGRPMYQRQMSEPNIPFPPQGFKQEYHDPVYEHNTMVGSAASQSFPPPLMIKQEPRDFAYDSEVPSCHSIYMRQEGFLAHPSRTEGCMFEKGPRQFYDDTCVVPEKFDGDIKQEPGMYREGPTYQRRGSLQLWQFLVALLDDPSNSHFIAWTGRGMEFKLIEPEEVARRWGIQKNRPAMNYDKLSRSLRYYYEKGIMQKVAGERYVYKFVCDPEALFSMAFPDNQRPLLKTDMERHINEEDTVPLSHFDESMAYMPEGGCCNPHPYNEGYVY
ELF4, sequence (Q99607 whole entry): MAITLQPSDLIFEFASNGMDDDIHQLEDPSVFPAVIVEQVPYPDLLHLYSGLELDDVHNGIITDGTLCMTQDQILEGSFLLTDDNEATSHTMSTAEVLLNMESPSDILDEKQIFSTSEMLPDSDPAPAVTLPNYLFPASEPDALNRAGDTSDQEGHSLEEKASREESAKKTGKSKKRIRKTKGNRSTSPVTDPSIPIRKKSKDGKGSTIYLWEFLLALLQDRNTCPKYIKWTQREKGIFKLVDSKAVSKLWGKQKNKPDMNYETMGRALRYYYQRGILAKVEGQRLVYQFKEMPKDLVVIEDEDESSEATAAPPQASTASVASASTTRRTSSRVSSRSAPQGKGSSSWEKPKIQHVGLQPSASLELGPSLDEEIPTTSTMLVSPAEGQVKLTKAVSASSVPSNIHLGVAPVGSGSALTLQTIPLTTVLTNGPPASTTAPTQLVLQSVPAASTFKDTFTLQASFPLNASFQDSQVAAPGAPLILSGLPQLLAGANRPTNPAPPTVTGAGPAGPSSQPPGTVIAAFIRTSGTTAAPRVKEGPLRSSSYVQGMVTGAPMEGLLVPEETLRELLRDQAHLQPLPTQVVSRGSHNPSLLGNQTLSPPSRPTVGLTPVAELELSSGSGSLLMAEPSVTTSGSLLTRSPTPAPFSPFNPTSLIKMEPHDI

With TGCGAC the binding signal (FEV) was 1.24 fold enrichment (6-mer frequency, TF over GST control), the binding signal (ETV5) was 1.24 fold enrichment (6-mer frequency, TF over GST control) and the binding signal (SPIC) was 1.3 fold enrichment (6-mer frequency, TF over GST control). The binding signal (ELF4) was 1.27 fold enrichment (6-mer frequency, TF over GST control), the binding signal (ELK4) was 1.25 fold enrichment (6-mer frequency, TF over GST control) and the binding signal (ETV2) was 1.33 fold enrichment (6-mer frequency, TF over GST control). For the same sequence, the binding signal (ELF3) was 1.32 fold enrichment (6-mer frequency, TF over GST control), the binding signal (ETV1) was 1.18 fold enrichment (6-mer frequency, TF over GST control) and the binding signal (ERF) was 1.22 fold enrichment (6-mer frequency, TF over GST control). The binding signal (ETV3L) was 1.32 fold enrichment (6-mer frequency, TF over GST control), the binding signal (ETS2) was 1.19 fold enrichment (6-mer frequency, TF over GST control) and the binding signal (SPDEF) was 1.15 fold enrichment (6-mer frequency, TF over GST control). For the same sequence, the binding signal (ETV7) was 1.29 fold enrichment (6-mer frequency, TF over GST control), the binding signal (ELF5) was 1.2 fold enrichment (6-mer frequency, TF over GST control) and the binding signal (ETV3) was 1.27 fold enrichment (6-mer frequency, TF over GST control). The binding signal (ETV6) was 1.28 fold enrichment (6-mer frequency, TF over GST control).
